# Screens: PubChem BioAssay, The Scripps Research Institute Molecular Screening Center
# This is a sample that favours compounds with a hit; in the whole collection about 3.4% have one here.
# MITF inh: MITF inhibitors, primary screen, biochemical, AlphaScreen, human | Microphthalmia-associated transcription factor (Homo sapiens), O75030 | AlphaScreen MITF homodimerization, bead proximity signal | inhibition, % at 2.6 µM | 650,000 tested, 0.91% active | AID 1259374, 2018; in the data active = inhibition above about 50%;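 also: 0% = vehicle wells with protein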
# GPR151 activ: activators of human GPR151, primary screen, cell-based, PathHunter beta-arrestin, luminescence; AID 1508602, 2020; activation, % at 11.2 µM; 650,000 tested, 1% active; G-protein coupled receptor 151 (Homo sapiens), Q8TDV0; PathHunter beta-arrestin GPR151 cells; in the data active = activation above about 4.9%;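 also: 0% = median of compound wells and 100% = cells with positive control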
# FBW7 act: FBW7 E3 ligase activators, primary screen, biochemical, AlphaScreen, human; F-box/WD repeat-containing protein 7 (Homo sapiens), Q969H0; 650,000 tested, 0.13% active; normalized activity (activation), % at 26.1 µM; AlphaScreen FBW7–phospho-cyclin E peptide binding, activator screen; in the data active = normalized activity above about 1.9%;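 also: purified mutant Fbw7 with reduced substrate affinity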
# TEAD-YAP block: TEAD-YAP interaction inhibition, primary screen, TEAD-YAP interaction inhibitor project, luminescence, HEK-TIYL cells; TEAD-Gal4/YAP UAS-luciferase luminescence; inhibition, % at 9.12 µM; 640,000 tested, 1.4% active; in the data active = inhibition above about 32%;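 also: 0% = median of test compound wells and 100% = reference inhibitor wells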
# Numbers without * were called inactive.
SMILES,MITF inh,GPR151 activ,FBW7 act,TEAD-YAP block
COc1ccc(/C=C2\N=C(c3ccccc3OC)OC2=O)cc1,0,2,0,-6
COc1ccc(/C=C2\SC(=S)N(NC(=O)c3ccccc3O)C2=O)cc1,14,-1,0,4
CC(=O)c1cccc(-c2nc(NCCCN3CCCC3=O)c3ncn(C(C)C)c3n2)c1,-4,-1,0,44*
CCOC(=O)C1C(=O)C=C(c2cccc(OC)c2)CC1c1ccccc1C (centres undefined),-4,1,0,9
O=C(CN1c2cccc3cccc(c23)S1(=O)=O)N1CCCc2ccccc21,-14,3,0,11
O=C(c1ccc(I)cc1)N1CCCc2ccccc21,-4,1,0,14
Cc1ccccc1N(C)S(=O)(=O)c1nnc(NC(=O)c2ccccc2F)s1,10,1,0,-1
COc1ccc(O)c(/C=N/NC(=S)Nc2cccc(C(=O)O)c2)c1,104*,-2,-1,6
Cc1cccc(C(=O)Nc2sc3c(c2C(N)=O)CCCC3)c1,2,-3,0,52*
O=C(COc1ccccc1O)N1CCCCC1,8,1,0,-2
COC(=O)c1cccc(NC(=O)c2ccccc2C)c1,-2,2,0,3
CCOc1ccc(S(=O)(=O)Nc2ccccc2CC)cc1,11,2,0,16
Cc1nc2c(C(=O)NCc3cccnc3)cnn2c(C)c1Cc1cccc(Cl)c1,0,1,0,0
N/C(=N\OC(=O)/C=C/c1ccc(Br)cc1)c1ccccn1,6,-2,0,39*
Cc1c(N=CN(C)C)cc([N+](=O)[O-])cc1[N+](=O)[O-],0,0,0,13
Cc1c(NC(=O)/C(=C\c2ccccc2)NC(=O)c2ccccc2)c(=O)n(-c2ccccc2)n1C,12,-1,1.9*,-14
Cc1ncc(CO)c(/C=N/NC(=O)c2ccc(Cl)c(Cl)c2)c1O,-6,0,-1,-1
COc1ccc(S(=O)(=O)Nc2ccc(NC(C)=O)cc2)cc1Cl,-5,0,0,1
CC1=CC2=NC(=O)/C(=C\c3cc(C)n(-c4cc(C)cc(C)c4)c3C)C(=N)N2O1,4,1,0,55*
CCc1ccc(C(Nc2ccccn2)c2ccc3cccnc3c2O)cc1 (centres undefined),28,1,-1,84*
COc1ccc(C(=O)c2ccc(OC)c(N)c2)cc1N,-10,0,0,36*
O=C1C(=O)N(CCN2CCOCC2)C(c2cccs2)/C1=C(/O)c1ccc(F)cc1 (centres undefined),5,-1,0,-5
COc1ccc(C(=O)c2ccc(Cl)c([N+](=O)[O-])c2)cc1,5,0,0,62*
O=C(O)c1cccc(NC(=O)c2ccc(-c3ccccc3)cc2)c1,-4,3,0,41*
O=C(N/N=C\c1ccc(O)cc1)c1ccn[nH]1,-4,-6,0,-32
SMILES,MITF inh,GPR151 activ,FBW7 act,TEAD-YAP block
COC(=O)C1CCN(C(=O)C2CCCN(C3CCN(Cc4ccccc4)CC3)C2)CC1 (centres undefined),-2,1,0,4
COc1ccc(CC2(CCC(=O)N3CCNC(=O)CC3)CCC(=O)N2)c2ccccc12 (centres undefined),10,-1,0,-11
CCOc1ccc(NC(=O)c2cccc(O)c2)cc1,7,-6,0,80*
COc1ccc(CCNc2cc(C)nc(Nc3ccc(N4CCOCC4)cc3)n2)cc1,22,4,0,60*
COC(=O)C1=CN(Cc2ccc(OC)cc2)C=C(C(=O)OC)C1c1ccccc1F,1,-2,1.9*,5
CC(=O)c1ccc(C(=O)Nc2nccs2)cc1,23,-2,0,19
COc1ccccc1OCc1nc2ccc(-c3cn[nH]c3C)cc2c(=O)[nH]1,10,-1,0,38*
NC(=O)CSc1nc2sc3c(c2c(=O)n1-c1cccc2ccccc12)CCCC3,2,0,0,38*
Cc1cc(C(=O)COc2ncnc3sccc23)c(C)n1CC1COc2ccccc2O1 (centres undefined),14,-1,0,5
CCOc1ccccc1C(=O)Nc1ccsc1C(=O)OC,0,1,0,55*
Nn1cnnc1N/N=C/c1ccc(O)c(O)c1,88*,-1,-1,-5
CCN(CC)C(=O)C1CCCN(c2nc(NC3CC3)c3ncn(-c4ccsc4)c3n2)C1 (centres undefined),10,-1,0,9
Cc1cccc(OCC(O)CN2CCC(C(N)=O)CC2)c1 (centres undefined),-5,0,0,15
c1ccc(COC2CCN(Cc3nc(-c4ccc5c(c4)OCO5)no3)CC2)nc1,5,-1,0,-4
Cc1nnc(SCC(=O)N2CCCC2)s1,2,-2,0,-2
Cc1cc(NCc2ccccc2)n2ncnc2n1,12,1,0,3
CC(NC(=O)CN(c1ccc(F)c(Cl)c1)S(C)(=O)=O)c1ccccc1 (centres undefined),11,-1,0,10
O=[N+]([O-])c1ccc(-c2cn3c4ccccc4n(Cc4ccc(Cl)cc4)c3n2)cc1,5,0,0,-3
CC(C)C(=O)N1CCN(c2ccc(NC(=O)COc3ccccc3[N+](=O)[O-])cc2)CC1,9,0,0,50*
Cc1cc(C)nc(/N=C(\N)Nc2ccc(CC(=O)OC(C)C)cc2)n1,-6,1,0,40*
CC1C(c2ccc3ccccc3n2)=CNc2ccccc21 (centres undefined),4,-1,0,41*
CCC(C)NC(=O)c1sc2ncn(CC)c(=O)c2c1C (centres undefined),14,1,0,-8
CCc1ccccc1NC(=O)CN(c1ccc(C)cc1)S(C)(=O)=O,13,0,0,9
Cc1cc(C)c2nc(SCC(=O)Nc3sccc3C(N)=O)cc(C)c2c1,-4,1,0,45*
CSc1ccc(C(Nc2ccccn2)c2ccc3cccnc3c2O)cc1 (centres undefined),8,0,-1,78*
O=[N+]([O-])c1cccc(S(=O)(=O)NCCc2cn3ccsc3n2)c1,8,1,6.2*,-4
CCCc1ccc(C(=O)Nc2nc3ccc(OC)cc3s2)cc1,-5,1,0,-30
